The results in this text go back to PubChem BioAssay (NCI).

Molecules are shown by their SMILES. The panel holds about 83,000 compounds, 20% with a hit somewhere; the sample as a whole holds those more often.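 Results are percent growth after 48 hours of single-concentration exposure. 100 means growth as in untreated cells, lower positive values show inhibition; negative values down to -100 show cell death.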 Values without a mark were called inactive. The source made the active and inactive calls. How the source made its calls: active means growth percent below 10; inactive means the rest.

Some test systems named below: NCI-H23 lung; NCI-H226 lung; NCI-H322M lung; NCI-H460 lung; NCI-H522 lung; A549/ATCC NSCLC; 786-0 renal; COLO 205 colon; DU-145 prostate; K-562 leukemia; MALME-3M melanoma; MDA-MB-231 breast; RXF 393 renal; SF-268 CNS; SF-295 CNS; SF-539 CNS; UACC-257 melanoma; M14 melanoma; HOP-92 NSCLC.
What all share (test): NCI-60 one-dose screen, 48 h (100 = growth as untreated, 0 = no growth, -100 = all killed)
Holding throughout (settings): 10 µM

With `O=C(N/N=C/c1cc([N+](=O)[O-])ccc1O)c1cccc2ccccc12`, the growth was 45.3% in the test on NCI-H23 lung; 42.6% in the test with NCI-H226 lung; 45.4% in the test on NCI-H322M lung; 20.7% in the test on NCI-H460 lung; 21.9% with NCI-H522 lung; 54.8% in the test with A549/ATCC NSCLC. Besides, the growth with 786-0 renal was 36.5%; in the test on COLO 205 colon it was 48.9%; with DU-145 prostate, 45.2%; with K-562 leukemia it was 30.3%; in the test with MALME-3M melanoma, 53.7%; with MDA-MB-231 breast, 40.9%. The growth in the test with RXF 393 renal is 46.5%; in the test with SF-268 CNS, 39.8%; with SF-295 CNS, 26.4%; with SF-539 CNS it was 22.9%; in the test with UACC-257 melanoma, 23.5%; with M14 melanoma, 34.5%.

In the case of `IC(I)I`, the growth is 102% in the test on NCI-H23 lung; 100% in the test with NCI-H226 lung; 102% in the test with NCI-H322M lung; 109% in the test on NCI-H460 lung; 119% in the test with NCI-H522 lung; 102% in the test with A549/ATCC NSCLC. Besides, the growth with 786-0 renal was 101%; in the test with DU-145 prostate it was 107%; with K-562 leukemia it was 120%; in the test with MDA-MB-231 breast, 88.6%; in the test with RXF 393 renal, 125%; in the test on SF-268 CNS, 96.4%. The growth was 114% with SF-295 CNS, 118% in the test with SF-539 CNS, 109% in the test with UACC-257 melanoma and 99% with M14 melanoma.

For the compound `CSc1ccc(-c2cc(-c3ccc(NC(=O)CCCN4CCCC4)cc3)nc(-c3ccc(NC(=O)CCCN4CCCC4)cc3)c2)cc1`, the growth with NCI-H23 lung is 92.8%; with NCI-H226 lung, 81.9%; in the test with NCI-H322M lung it was 94.8%; with NCI-H460 lung it was 32.1%; in the test with NCI-H522 lung it was 62.5%; in the test with A549/ATCC NSCLC it was 46.2%. The growth in the test with 786-0 renal is 80.7%; in the test with COLO 205 colon it was 82.6%; in the test with DU-145 prostate, 104%; with K-562 leukemia it was -36.4% (active); with MALME-3M melanoma, 88.4%; in the test on MDA-MB-231 breast, -4.05% (active). The growth is 51.1% in the test on RXF 393 renal; 48.6% with SF-268 CNS; 75.7% in the test on SF-539 CNS; 95.3% in the test with UACC-257 melanoma; 88.4% in the test on M14 melanoma.

Turning to `CCOC(=O)c1cocc1C(=O)O`, the growth in the test on NCI-H23 lung is 109%; in the test on NCI-H226 lung, 102%; in the test on NCI-H322M lung, 110%; in the test with NCI-H460 lung it was 104%; in the test on NCI-H522 lung, 106%; in the test on A549/ATCC NSCLC, 101%. Moreover, the growth was 103% in the test with 786-0 renal; 108% in the test with COLO 205 colon; 113% with DU-145 prostate; 92.6% in the test with K-562 leukemia; 106% in the test on MALME-3M melanoma; 118% in the test on MDA-MB-231 breast. For the same compound, the growth in the test on RXF 393 renal was 114%; with SF-268 CNS, 108%; in the test on SF-295 CNS, 101%; with SF-539 CNS it was 107%; with UACC-257 melanoma, 103%; with M14 melanoma it was 103%.

On to `O=c1oc2c(cc1-c1ccc(F)cc1)C(O)Oc1ccccc1-2` (centres undefined), for which the growth in the test with NCI-H23 lung was 99.2%; in the test with NCI-H226 lung, 105%; in the test on NCI-H322M lung, 83.1%; with NCI-H460 lung, 80.8%; in the test with HOP-92 NSCLC, 48.8%; with A549/ATCC NSCLC, 88.9%. Moreover, the growth in the test with COLO 205 colon was 101%; in the test on DU-145 prostate, 98.1%; with K-562 leukemia, 66.7%; in the test on MALME-3M melanoma, 58.4%; with MDA-MB-231 breast, 77.8%; in the test on RXF 393 renal it was 93.9%. Also, the growth in the test on SF-268 CNS is 81.4%; with SF-295 CNS it was 84.2%; in the test with SF-539 CNS, 74.4%; with UACC-257 melanoma it was 84.1%.

On to `COc1ccc(Cl)cc1Nc1nc(C(F)(F)F)ccc1C(=O)N/N=C/c1cc(OC)c(OC)c(OC)c1`, for which the growth in the test with NCI-H23 lung is 54.9%; in the test on NCI-H226 lung, 30.7%; in the test with NCI-H322M lung it was 8.92% (active); in the test with NCI-H460 lung it was 21.4%; with HOP-92 NSCLC it was -12% (active); in the test with A549/ATCC NSCLC, 59.4%. The growth in the test with COLO 205 colon is 12.8%; with DU-145 prostate, 38.4%; with K-562 leukemia it was 24.1%; in the test with MALME-3M melanoma, -6.88% (active); with MDA-MB-231 breast, -5.79% (active); with RXF 393 renal, -10.2% (active). The growth in the test with SF-268 CNS was 8.43% (active); in the test on SF-295 CNS, 19.8%; with SF-539 CNS it was 17.1%; in the test with UACC-257 melanoma it was 54.8%.

`O=C(CI)OCC(COC(=O)CI)OC(=O)CI`: the growth with NCI-H23 lung is 65.9%; with NCI-H226 lung, 97.1%; in the test with NCI-H322M lung, 112%; with NCI-H460 lung, 98.9%; in the test with A549/ATCC NSCLC, 104%; in the test on 786-0 renal, 45.9%. Moreover, the growth with COLO 205 colon is 33.2%; in the test on DU-145 prostate it was 59.5%; in the test on K-562 leukemia, 41.6%; in the test on MALME-3M melanoma, 24.3%; in the test with MDA-MB-231 breast it was 91.3%; with RXF 393 renal, 24.7%. Further, the growth was 93.2% in the test with SF-268 CNS; 94.8% with SF-295 CNS; 114% in the test with SF-539 CNS; 76.5% with UACC-257 melanoma; 83.2% with M14 melanoma.

For `CC(=O)OC1C=CC(OC(C)=O)O1` (centres undefined), the growth was 89.4% in the test with NCI-H23 lung; 80% in the test on NCI-H226 lung; 101% in the test on NCI-H322M lung; 96.5% in the test on NCI-H460 lung; 79.2% in the test on NCI-H522 lung; 103% in the test on A549/ATCC NSCLC. The growth in the test with 786-0 renal was 94.6%; with COLO 205 colon, 97.1%; in the test on DU-145 prostate it was 101%; in the test on K-562 leukemia, 91.1%; in the test on MALME-3M melanoma, 89.7%; with MDA-MB-231 breast, 97.7%. Moreover, the growth is 112% in the test with RXF 393 renal; 97.4% in the test on SF-268 CNS; 93.5% in the test with SF-295 CNS; 112% in the test with SF-539 CNS; 94% in the test on UACC-257 melanoma; 89.5% in the test with M14 melanoma.

`N=C1S/C(=C/c2ccc(-c3ccc4c(c3)C(=O)NC4=O)o2)C(=O)N1c1ccc(Br)cc1`: the growth in the test with NCI-H23 lung is 55.8%; in the test with NCI-H226 lung, 66.5%; in the test on NCI-H322M lung, 43%; in the test with NCI-H460 lung, 34.6%; in the test on NCI-H522 lung it was 35.5%; in the test on A549/ATCC NSCLC, 34.5%. Also, the growth was 45.9% with 786-0 renal; 55.1% with COLO 205 colon; 27.8% with DU-145 prostate; 21.5% with K-562 leukemia; 18.3% with MALME-3M melanoma; 46.5% in the test with MDA-MB-231 breast. Moreover, the growth is -28.5% (active) with RXF 393 renal; 39.3% with SF-268 CNS; 22.1% in the test on SF-295 CNS; 87.8% with SF-539 CNS; 47.7% in the test with UACC-257 melanoma; 36.7% in the test on M14 melanoma.
